Measured values published in ChEMBL document CHEMBL2218924, “A broad activity screen in support of a chemogenomic map for kinase signalling research and drug discovery” (Biochem J, 2013).

Assays:
[1] = biological target: Rho-associated protein kinase 1 (Homo sapiens) (UniProt Q13464); conditions: at 1 µM
[2] = biological target: Rho-associated protein kinase 1 (Homo sapiens) (UniProt Q13464); conditions: at 10 µM
[3] = biological target: Rho-associated protein kinase 2 (Homo sapiens) (UniProt O75116); conditions: at 1 µM
[4] = biological target: Rho-associated protein kinase 2 (Homo sapiens) (UniProt O75116); conditions: at 10 µM
[5] = biological target: Proto-oncogene tyrosine-protein kinase receptor Ret (Homo sapiens) (UniProt P07949); conditions: at 1 µM
[6] = biological target: Proto-oncogene tyrosine-protein kinase receptor Ret (Homo sapiens) (UniProt P07949); conditions: at 10 µM
[7] = biological target: Macrophage-stimulating protein receptor (Homo sapiens) (UniProt Q04912); conditions: at 1 µM
[8] = biological target: Macrophage-stimulating protein receptor (Homo sapiens) (UniProt Q04912); conditions: at 10 µM
[9] = biological target: Proto-oncogene tyrosine-protein kinase ROS (Homo sapiens) (UniProt P08922); conditions: at 10 µM
[10] = biological target: Proto-oncogene tyrosine-protein kinase ROS (Homo sapiens) (UniProt P08922); conditions: at 1 µM

Proto-oncogene tyrosine-protein kinase receptor Ret (Homo sapiens), sequence (P07949 whole entry): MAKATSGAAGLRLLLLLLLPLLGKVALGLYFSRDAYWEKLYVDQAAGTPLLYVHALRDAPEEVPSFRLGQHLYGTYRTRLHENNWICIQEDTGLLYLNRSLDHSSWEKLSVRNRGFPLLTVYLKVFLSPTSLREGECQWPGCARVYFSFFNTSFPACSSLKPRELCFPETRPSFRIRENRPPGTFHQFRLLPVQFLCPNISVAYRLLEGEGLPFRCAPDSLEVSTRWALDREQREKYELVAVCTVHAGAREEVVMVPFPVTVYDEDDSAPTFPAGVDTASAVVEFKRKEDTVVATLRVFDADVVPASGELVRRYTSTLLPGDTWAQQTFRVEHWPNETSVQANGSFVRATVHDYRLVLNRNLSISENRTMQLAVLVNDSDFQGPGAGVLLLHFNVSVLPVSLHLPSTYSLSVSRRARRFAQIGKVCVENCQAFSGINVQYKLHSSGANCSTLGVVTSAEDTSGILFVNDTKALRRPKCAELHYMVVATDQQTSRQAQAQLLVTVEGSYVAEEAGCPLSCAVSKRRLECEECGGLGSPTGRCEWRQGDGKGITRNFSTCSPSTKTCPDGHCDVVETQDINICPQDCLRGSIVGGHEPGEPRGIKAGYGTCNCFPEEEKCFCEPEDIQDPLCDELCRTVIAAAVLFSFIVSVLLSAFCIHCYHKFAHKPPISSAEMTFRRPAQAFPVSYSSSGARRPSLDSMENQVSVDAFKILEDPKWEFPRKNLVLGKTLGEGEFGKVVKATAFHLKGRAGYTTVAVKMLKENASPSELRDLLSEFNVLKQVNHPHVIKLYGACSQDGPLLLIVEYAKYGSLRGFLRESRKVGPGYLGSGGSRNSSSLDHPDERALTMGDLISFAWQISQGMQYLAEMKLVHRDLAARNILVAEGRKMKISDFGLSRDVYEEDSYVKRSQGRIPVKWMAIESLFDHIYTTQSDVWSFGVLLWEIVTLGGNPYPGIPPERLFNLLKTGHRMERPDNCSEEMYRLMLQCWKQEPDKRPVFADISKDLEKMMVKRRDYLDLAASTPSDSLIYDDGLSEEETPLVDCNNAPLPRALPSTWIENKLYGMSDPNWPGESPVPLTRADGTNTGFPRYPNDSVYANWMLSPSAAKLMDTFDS
Rho-associated protein kinase 2 (Homo sapiens), sequence (O75116 whole entry, looked up): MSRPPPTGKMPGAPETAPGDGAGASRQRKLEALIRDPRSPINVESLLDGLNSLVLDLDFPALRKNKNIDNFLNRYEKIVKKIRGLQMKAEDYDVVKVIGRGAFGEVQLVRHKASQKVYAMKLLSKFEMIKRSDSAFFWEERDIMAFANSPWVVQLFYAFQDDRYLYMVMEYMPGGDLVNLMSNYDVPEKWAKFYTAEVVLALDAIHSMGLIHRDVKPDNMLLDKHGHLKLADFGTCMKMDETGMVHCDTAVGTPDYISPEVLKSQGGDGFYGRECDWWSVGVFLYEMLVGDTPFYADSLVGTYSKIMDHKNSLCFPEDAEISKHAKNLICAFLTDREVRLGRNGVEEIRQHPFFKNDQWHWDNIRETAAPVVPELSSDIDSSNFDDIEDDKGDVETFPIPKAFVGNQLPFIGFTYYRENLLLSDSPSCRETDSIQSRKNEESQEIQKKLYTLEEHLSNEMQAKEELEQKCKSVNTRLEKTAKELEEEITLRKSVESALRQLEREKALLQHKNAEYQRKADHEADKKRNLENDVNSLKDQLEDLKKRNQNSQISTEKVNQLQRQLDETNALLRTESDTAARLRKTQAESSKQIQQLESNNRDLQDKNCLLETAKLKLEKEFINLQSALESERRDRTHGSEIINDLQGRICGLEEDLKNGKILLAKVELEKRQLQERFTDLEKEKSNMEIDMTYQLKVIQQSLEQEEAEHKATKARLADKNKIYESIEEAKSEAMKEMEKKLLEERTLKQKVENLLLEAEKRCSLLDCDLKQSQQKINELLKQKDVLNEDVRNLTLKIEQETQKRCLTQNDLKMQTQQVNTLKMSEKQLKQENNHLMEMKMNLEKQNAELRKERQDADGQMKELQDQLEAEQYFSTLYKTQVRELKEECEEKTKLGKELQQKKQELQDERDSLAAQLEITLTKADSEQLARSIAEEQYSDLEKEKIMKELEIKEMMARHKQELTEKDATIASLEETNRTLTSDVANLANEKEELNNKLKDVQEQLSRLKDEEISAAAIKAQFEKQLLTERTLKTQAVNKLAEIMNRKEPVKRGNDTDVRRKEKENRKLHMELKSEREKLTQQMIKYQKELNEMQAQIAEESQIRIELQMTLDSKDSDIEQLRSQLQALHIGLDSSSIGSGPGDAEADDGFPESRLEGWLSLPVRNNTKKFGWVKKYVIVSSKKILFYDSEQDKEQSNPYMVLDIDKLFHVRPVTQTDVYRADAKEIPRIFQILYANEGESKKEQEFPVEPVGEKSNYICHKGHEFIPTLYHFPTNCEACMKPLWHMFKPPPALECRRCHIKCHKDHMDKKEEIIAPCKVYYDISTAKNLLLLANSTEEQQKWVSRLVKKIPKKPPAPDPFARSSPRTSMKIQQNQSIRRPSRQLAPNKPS
Macrophage-stimulating protein receptor (Homo sapiens), sequence (Q04912 25-304 limits assumed): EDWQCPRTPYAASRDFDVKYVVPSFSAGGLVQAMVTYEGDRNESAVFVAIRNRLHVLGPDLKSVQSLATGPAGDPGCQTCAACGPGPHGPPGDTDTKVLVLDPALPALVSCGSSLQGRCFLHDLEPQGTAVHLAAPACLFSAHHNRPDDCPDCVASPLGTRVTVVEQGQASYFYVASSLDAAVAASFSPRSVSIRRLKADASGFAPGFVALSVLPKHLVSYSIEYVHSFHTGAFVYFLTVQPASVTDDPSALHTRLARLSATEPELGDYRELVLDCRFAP
Macrophage-stimulating protein receptor (Homo sapiens), sequence (Q04912 310-1400 limits assumed): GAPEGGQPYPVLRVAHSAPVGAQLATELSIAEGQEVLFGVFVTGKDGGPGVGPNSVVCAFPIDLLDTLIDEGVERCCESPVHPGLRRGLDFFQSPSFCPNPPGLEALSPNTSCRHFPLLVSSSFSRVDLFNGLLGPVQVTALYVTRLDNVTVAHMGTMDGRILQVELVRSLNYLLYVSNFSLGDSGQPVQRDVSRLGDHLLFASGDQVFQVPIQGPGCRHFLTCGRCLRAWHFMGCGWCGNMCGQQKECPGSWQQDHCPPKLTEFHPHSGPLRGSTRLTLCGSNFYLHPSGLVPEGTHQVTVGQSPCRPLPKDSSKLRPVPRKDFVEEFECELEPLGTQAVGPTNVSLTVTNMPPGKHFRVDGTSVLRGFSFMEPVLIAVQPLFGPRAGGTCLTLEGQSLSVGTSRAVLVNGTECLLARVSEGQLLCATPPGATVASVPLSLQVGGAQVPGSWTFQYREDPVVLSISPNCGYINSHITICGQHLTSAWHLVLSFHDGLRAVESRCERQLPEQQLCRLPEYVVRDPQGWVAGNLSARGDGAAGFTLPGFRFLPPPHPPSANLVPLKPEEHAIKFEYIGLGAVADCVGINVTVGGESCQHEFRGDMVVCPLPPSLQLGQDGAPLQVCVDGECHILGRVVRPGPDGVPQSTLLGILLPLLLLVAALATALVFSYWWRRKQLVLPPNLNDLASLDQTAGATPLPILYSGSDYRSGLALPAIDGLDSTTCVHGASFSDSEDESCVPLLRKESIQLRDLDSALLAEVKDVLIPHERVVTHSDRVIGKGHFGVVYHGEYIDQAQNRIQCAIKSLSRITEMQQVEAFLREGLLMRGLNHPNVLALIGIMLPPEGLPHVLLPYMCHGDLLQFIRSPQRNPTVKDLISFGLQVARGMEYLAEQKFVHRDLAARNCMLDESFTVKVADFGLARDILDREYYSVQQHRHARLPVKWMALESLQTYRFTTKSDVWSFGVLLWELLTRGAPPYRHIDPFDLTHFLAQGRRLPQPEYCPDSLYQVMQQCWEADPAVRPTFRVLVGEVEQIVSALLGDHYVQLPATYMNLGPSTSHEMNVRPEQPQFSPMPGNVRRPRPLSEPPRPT

| SMILES | residual activity [1] [%] | residual activity [2] [%] | residual activity [3] [%] | residual activity [4] [%] | residual activity [5] [%] | residual activity [6] [%] | residual activity [7] [%] | residual activity [8] [%] | residual activity [9] [%] | residual activity [10] [%] |
| --- | --- | --- | --- | --- | --- | --- | --- | --- | --- | --- |
| CC(C)[C@H](CO)Nc1nc(Nc2cccc(Cl)c2)c2ncn(C(C)C)c2n1 | 115 | 96 | 95 | 76 | 91 | 27 | 92 | 86 | 96 |  |
| c1cc(-c2cnn3cc(-c4ccc(OCCN5CCCCC5)cc4)cnc23)ccn1 | 117 |  |  | 40 | 51 | 5 | 104 | 83 |  |  |
| COc1cc2ncnc(Nc3ccc(OCc4ccccc4)cc3)c2cc1OC | 83 | 96 | 119 | 97 | 75 | 89 | 88 | 80 | 101 | 108 |
| C[S+]([O-])c1ccc(-c2nc(-c3ccc(F)cc3)c(-c3ccncc3)[nH]2)cc1 (centres undefined) | 70 | 74 | 119 | 100 |  | 46 | 105 | 109 | 110 | 117 |
| CC(C)(C)c1cc(C=C(C#N)C#N)cc(Br)c1O | 102 | 82 | 115 |  | 101 | 108 |  |  | 111 | 108 |
| COc1ccc2c(c1)/C(=C/c1cnc[nH]1)C(=O)N2 | 123 |  |  | 36 |  |  |  | 65 |  |  |
| CCn1cnc2c(Nc3cccc(Cl)c3)nc(N[C@@H]3CCCC[C@@H]3N)nc21 | 115 | 84 | 78 | 53 | 61 | 25 | 85 | 77 | 84 | 93 |
| O=C1c2ccccc2-c2nc3nnnn3nc21 | 112 | 117 |  |  | 105 | 114 |  |  | 110 | 103 |
| O=C1Nc2ccc3ncsc3c2/C1=C/c1c[nH]cn1 | 59 | 23 | 5 | 1 | 9 | 0 | 60 | 11 | 87 | 88 |
| O=c1[nH]c2ccccc2n1C1CCN(Cc2ccc(-c3nc4cc5[nH]cnc5cc4nc3-c3ccccc3)cc2)CC1 | 114 | 119 | 103 | 74 | 99 | 83 | 103 | 79 | 93 | 96 |
| O=C1NC(=O)c2c1c1c3ccccc3n3c1c1c2c2ccccc2n1C1CCC3O1 |  | 95 |  |  | 37 | 34 |  |  | 81 | 94 |
| COC(=O)[C@@]1(O)C[C@H]2O[C@]1(C)n1c3ccccc3c3c4c(c5c6ccccc6n2c5c31)C(=O)NC4 | 50 | 12 | 15 | 2 | 2 | 1 | 33 | 3 | 3 | 21 |
| N/C(=N\[N+](=O)[O-])N/N=C\c1ccc(-c2cccc([N+](=O)[O-])c2)o1 | 134 |  |  | 98 |  |  | 63 | 63 |  |  |
| COc1cc(OC)c(/C=C2\C(=O)Nc3ccccc32)c(OC)c1 | 127 | 126 | 88 | 92 | 99 | 92 | 77 | 72 | 63 | 96 |
| COc1cc2nccc(Oc3ccc(NC(=O)Nc4cc(C)on4)c(Cl)c3)c2cc1OC |  |  | 76 | 51 |  |  |  |  |  |  |
| COc1ccc2c(c[n+](C)c3c4cc5c(cc4ccc23)OCO5)c1OC | 110 | 120 |  | 82 | 86 |  | 86 | 75 |  |  |
| CCc1nc(-c2ccc(OC)cc2)[nH]c1-c1ccncc1 | 113 | 106 | 107 | 82 | 106 | 80 |  |  | 101 | 105 |
| O=S(=O)(NCCNC/C=C/c1ccc(Br)cc1)c1cccc2cnccc12 |  |  | 8 | 0 |  |  |  |  |  |  |
| O=[N+]([O-])/C=C/c1ccc2c(c1)OCO2 | 109 | 109 | 99 | 79 | 96 | 108 | 100 | 93 | 98 | 95 |
| CO[C@H]1[C@@H](OC)C[C@H](C)[C@@H](OC)C2=CC(=O)C=C(NC(=O)/C(C)=C/C=C/[C@H](OC)[C@@H](OC(N)=O)/C(C)=C/[C@@H]1C)C2=O |  |  | 106 | 80 |  |  |  |  |  |  |
